According to PubChem BioAssay AID686978 (National Center for Advancing Translational Sciences (NCATS), 2013):
Screen size: about 420,000 compounds; about 64,000 (15%) were called active. Roughly 27% stayed inconclusive and do not appear here. Calls come from the whole dose curve; as a rule, active = well fitted inhibition curve with a large enough effect; inconclusive = small, poorly fitted or top-dose-only effect; inactive = flat fitted curve, though single readings scatter. The list is a sample of the results. Entries that show only a call come without a potency.

Experiment: qHTS for Inhibitors of human tyrosyl-DNA phosphodiesterase 1 (TDP1): qHTS in cells in absence of CPT; note: nearly all actives have a fitted effect of over 55% in size
Settings: DT40 Tdp1-/- hTDP1 cells, no CPT, ATP luminescence, 48 h; activity change, negative = growth inhibition: at 46.2 µM (top of the series)
Summary of the method: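 Cells were dispensed at 400 per well, compounds added by pin tool, plates incubated ≥48 hr at 37 °C, then CellTiter-Glo added for 30 min at room temperature before luminescence reading. Line: DT40 Tdp1-/- complemented with hTDP1; camptothecin omitted.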
Potency is the fitted concentration of half-maximal effect.

Row | SMILES | Potency
1 | CSCCC(C(=O)NC1=NCCS1)N1C(=O)c2ccccc2C1=O (stereo not drawn) | inactive
2 | O=[N+]([O-])c1ccccc1/C=C/CN1CCCC(CO)C1 (stereo not drawn) | inactive
3 | Cc1ccn2cc(C(=O)NC3CCN(Cc4ccccc4)CC3)nc2c1 | inactive
4 | CCOc1ccc(C(=O)Nc2ccc(CN3CCOCC3)cc2)cc1Cl | inactive
5 | C/C(=N\NC(=O)c1cccc([N+](=O)[O-])c1)c1cccnc1 | inactive
6 | CCSc1ncc(Cl)c(C(=O)Nc2cc(C)ccc2C)n1 | inactive
7 | CCc1ccccc1N(CC(=O)NCCSCc1ccco1)S(C)(=O)=O | inactive
8 | O=C(c1cc(-c2ccc(F)cc2)on1)N1CCN(c2ccc(F)cc2)CC1 | inactive
9 | CC(=O)c1c(OCC(=O)N(C)C2CCCCC2)ccc2c(C)cc(=O)oc12 | inactive
10 | N#Cc1cccc(NC(=O)CCC2CCCC2)c1 | inactive
11 | COc1ccc(/C=N/NC(=O)c2ccc(Cl)cc2)cc1COC(C)=O | inactive
12 | COc1ccccc1C(=O)NC(=S)NC12CC3CC(CC(C3)C1)C2 | inactive
13 | COc1ccc(CNC(=O)c2cc3c(=O)[nH]c4ccccc4c3s2)cc1 | inactive
14 | O=C(Cn1cc(C(=O)c2cccs2)c2ccccc21)NCc1cccs1 | inactive
15 | O=C(CSc1ccc(/C=N/NC(=O)c2cccc(F)c2)o1)Nc1ccccc1 | inactive
16 | COc1ccc(OCC(=O)N2CCN(C(=O)c3cccs3)CC2)cc1 | inactive
17 | O=C(NC1CCN(S(=O)(=O)c2ccc(F)cc2)CC1)c1ccccc1 | inactive
18 | COc1ccc(NC(=O)Nc2cccc3cccnc23)cc1 | inactive
19 | NC1=NC(c2cc(F)cc(F)c2)n2c(nc3ccccc32)N1 (stereo not drawn) | inactive
20 | C(=Nc1ccc(/C=C/c2ccnc3ccccc23)cc1)c1cc2c3c(c1)CCCN3CCC2 | 11.2 µM (active)
21 | CCOC(=O)CNC(=O)c1nn(-c2cccc(OC)c2)c(=O)c2ccccc12 | inactive

Row | SMILES | Potency
22 | Fc1c(F)c(C(F)(F)F)c(F)c(F)c1N1CCN(c2ccc3nnc(C(F)(F)F)n3n2)CC1 | 23.1 µM (active)
23 | CCCCn1c(=O)c(C(C)=O)c(O)c2ccccc21 | inactive
24 | O=S1(=O)CCC(NC(=S)SCc2ccccc2Br)C1 (stereo not drawn) | 18.4 µM (active)
25 | O=C(Nc1ccccc1Cl)Nc1cccc2cccnc12 | inactive
26 | NS(=O)(=O)c1ccc(NC(=O)CSc2nnc3c(n2)[nH]c2ccccc23)cc1 | inactive
27 | O=C(CSc1nnc(-c2c[nH]c3ccccc23)o1)c1ccccc1 | inactive
28 | COc1cc(OC)c(OC)cc1/C=N/Nc1ncnc2c1[nH]c1ccc(C)cc12 | inactive
29 | Cc1ccc(N(CCC(=O)O)S(=O)(=O)c2cccc(C(F)(F)F)c2)cc1 | inactive
30 | CC(=O)c1ccc(NC(=O)CSc2c(C(C)C)cnc3c2c(=O)n(C)c(=O)n3C)cc1 | 14.6 µM (active)
31 | CC1CCCCN1S(=O)(=O)CCNC(=O)c1ccccc1 (stereo not drawn) | inactive
32 | O=C(NCCc1ccc(Cl)cc1)C1CCCN1C(=O)NCc1ccccc1 (stereo not drawn) | inactive
33 | Cn1ccs/c1=N\S(=O)(=O)c1ccc(C(C)(C)C)cc1 | inactive
34 | COc1cccc(CNC(=O)C2CCN(S(=O)(=O)c3ccc4c(ccn4C)c3)CC2)c1 | inactive
35 | O=c1[nH]c(CN2CCOCC2)nc2cc(Cl)ccc12 | inactive
36 | CNc1nc(SC)nc(N(C#N)CC(=O)OC)n1 | inactive
37 | CCCCCOc1ccc(/C=C/C(=O)NCCc2nc3ccccc3[nH]2)cc1OC | 9.2 µM (active)
38 | COc1ccc(-n2c(SCC(=O)Nc3sc4c(c3C#N)CCCC4)nnc2-c2ccc(O)cc2)cc1 | inactive
39 | O=C(Nc1ccncc1)c1ccc(Cl)c([N+](=O)[O-])c1 | 14.6 µM (active)
40 | Cc1nc(NC(=O)CCC(=O)O)sc1C(=O)N(C)C | inactive
41 | Cc1nnc(-c2ccc(Oc3ccc(C)c(C)c3)c([N+](=O)[O-])c2)o1 | 9.2 µM (active)
42 | CCOC(=O)N1CCN(C(=O)c2ccc(S(=O)(=O)Nc3cccc(C(F)(F)F)c3)cc2)CC1 | 6.51 µM (active)

Row | SMILES | Potency
43 | CSc1ccccc1NC(=O)c1ccc2c(c1)CCN2S(C)(=O)=O | inactive
44 | COc1ccc(-c2cc(C(=O)N(C)Cc3ccc(OC)c(OC)c3OC)c3ccccc3n2)cc1OC | 18.4 µM (active)
45 | COc1cc(SC)ccc1C(=O)NNC(=O)C1COc2ccccc2O1 (stereo not drawn) | inactive
46 | O=C(CCC(=O)n1ncc2ccccc21)NCc1ccccc1Cl | inactive
47 | CCCCn1nnnc1C(c1cccc(OC)c1OC)N1CCN(C/C=C/c2ccccc2)CC1 (stereo not drawn) | 20.6 µM (active)
48 | COc1cc(OC)c(C(=O)NNC(=O)c2ccccc2-n2cccc2)cc1OC | inactive
49 | CCOC(=O)N1CCN(CCC(=O)Nc2cc(OC)ccc2OC)CC1 | inactive
50 | COc1ccccc1C(=O)NCC(=O)OCC(=O)Nc1nnc(-c2ccccc2)o1 | inactive
51 | CN(C)CCCN(C(=O)COc1ccccc1)c1nc2c(Cl)cccc2s1 | inactive
52 | CCN(CC)c1ccc(NC(=O)c2ccc(Cl)nc2)cc1 | 2.59 µM (active)
53 | CC(=O)Nc1ccc(NC(=O)COc2ccccc2C(=O)Nc2cccc(Cl)c2Cl)cc1 | inactive
54 | CC1OC2C(OC1C)N(S(C)(=O)=O)CCN2S(C)(=O)=O (stereo not drawn) | inactive
55 | CC(C)C[C@H](NC(=O)C1CCC(CNC(=O)[C@@H]2CCCN2C(=O)OC(C)(C)C)CC1)C(=O)O (stereo partly drawn) | inactive
56 | COc1cccc(C(=O)Nc2ccc(N3CCN(C(=O)c4ccco4)CC3)cc2)c1 | 11.6 µM (active)
57 | O=C(CSc1n[nH]c(-c2cccnc2)n1)Nc1ccc(Cl)cc1 | inactive
58 | COc1ccccc1C(=O)CSc1cccc[n+]1[O-] | inactive
59 | Cc1ccc(SCC(=O)Nc2ccc3c(c2)OCCO3)cc1 | inactive
60 | Cc1ccc(S(=O)(=O)N2CCN(C(=O)c3ccc(-n4cncn4)c([N+](=O)[O-])c3)CC2)cc1 | inactive
61 | COc1ccc2nc(-c3ccccn3)ccc2c1 | 3.26 µM (active)
62 | CN(C(=O)COC(=O)CNC(=O)C12CC3CC(CC(C3)C1)C2)c1ccccc1 | inactive
63 | CC1=Nc2cc(C(=O)NCc3ccc(C)cc3)ccc2Sc2ccc(Cl)cc21 | 20.6 µM (active)
